Assay outcomes (PubChem)
Rows were chosen to be rich in hits. Some 5% of all compounds tested hit in one or more screens of this group.
Casp7 inh – qHTS Assay for Allosteric/Competitive Inhibitors of Caspase-7; Potency, µM (series often up to 57.5 µM), for inactives: at the highest dose activity change, negative = inhibition, actives largely listed as inhibitors; hit rate 0.02% among 75,000; P55210; recombinant caspase-7, Ac-DEVD-AFC fluorescence rate; AID 889, 2007; active means well fitted inhibition curve with a large enough effect in the main read-out, with a control signal flat, not every such curve was filed as active; inconclusive means small, poorly fitted or top-dose-only effect, or a change in a side signal; further: potency means the concentration at half of the fitted maximal effect; % of control where 0% means no effect
HEK293 cAMP cs – qHTS Assay for Agonists of the Thyroid Stimulating Hormone Receptor: Activators of Intracellular cAMP Concentrations in Parental HEK 293; AID 938, 2007; parental HEK293 CNG cAMP sensor, membrane potential fluorescence; hit rate 2.5% among 73,000; Potency, µM (series often up to 57.1 µM), inactives show at the top dose activation, most hits filed as activators; further: potency means the concentration at half of the fitted maximal effect; % of control where 0% means no effect; nearly all actives have a fitted effect of over 55% in size
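Parental HEK 293 cells stably expressing a cAMP-gated CNG channel were loaded with membrane potential dye containing 100 uM RO 20-1724 for 60 min. Compound added for 30 min; depolarization read as fluorescence intensity at 590 nm.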
CRE Fsk mod – Cell signaling CRE-BLA (Fsk stim); CHO CRE-bla reporter (cAMP response element driving beta-lactamase), forskolin EC10, beta-lactamase ratio; Potency, µM (doses to about 38.2 µM), inactives show top-dose activity change, negative = inhibition, hits mostly activators; hit rate 2.5% among 71,000; AID 662, 2007; active means well fitted activation curve with a large enough effect in the signal ratio, with a control signal flat, not every such curve was filed as active; inconclusive means small, poorly fitted or top-dose-only effect, or effect the other way, or a change in a side signal; the % refers to the signal ratio; further: potency means the concentration at half of the fitted maximal effect; % of control where 0% means no effect
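Modulation of forskolin-driven signalling is measured in CHO cells carrying a CRE-controlled beta-lactamase reporter. Cells are stimulated with EC10 NKH 477 in the presence of titrated compound for 3 h at 37 °C, then loaded with CCF4 for 2 h at room temperature.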
Casp1 inh – qHTS Assay for Allosteric/Competitive Inhibitors of Caspase-1; P29466; Caspase-1 enzyme, Ac-WEHD-AFC fluorogenic rate; Potency, µM (series often up to 57.5 µM), for the others: at the top dose activity change, negative = inhibition, actives largely listed as inhibitors; hit rate 0.03% among 75,000;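 further: potency means the concentration at half of the fitted maximal effect; plate controls were vehicle for no effect and no substrate for full effect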
USP2a inhib – qHTS Assay for Inhibitors of Ubiquitin-specific Protease USP2a. USP2a enzymatic assay, qHTS inhibition. Potency, µM (doses to about 38.3 µM), for inactives: at the top dose activity change, negative = inhibition, actives largely listed as inhibitors. hit rate 0.1% among 60,000. AID 927, 2007; further: potency means the concentration at half of the fitted maximal effect; nearly all actives have a fitted effect of over 60% in size
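Inhibition is measured in a cell-free coupled assay with 20 nM USP2 core, 20 nM Ub-PLA2 and 20 uM NBD C6-HPC, 2.5 h incubation. Activity normalized to NEM control.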
TSHR ag – qHTS Assay for Agonists of the Thyroid Stimulating Hormone Receptor; Thyrotropin receptor (Homo sapiens), P16473; Potency, µM (series often up to 57.1 µM), without a hit: at the top dose activation, most hits filed as activators; hit rate 0.48% among 73,000; HEK293-CNG-TSHR cells (CNG channel as cAMP sensor), membrane potential dye, cAMP; active means well fitted activation curve with a large enough effect in the main read-out, with a control signal flat, not every such curve was filed as active; inconclusive means small, poorly fitted or top-dose-only effect, or a change in a side signal; inactive means no such curve, though single readings can be large or run the other way; % of control where 0% means no effect;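 further: the control signal comes from parental cells without the receptor; potency means the concentration at half of the fitted maximal effect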
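HEK 293 cells stably expressing TSHR and a modified CNG channel, with CNG-only parental cells as counterscreen, were preloaded 60 min at room temperature with membrane potential dye containing 100 uM RO 20-1724. Compound exposure was 30 min, and depolarization was read as fluorescence at 590 nm.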
CHO via 24h – Cell Viability - CRE-beta lactamase CHO cell - 24 hr assay. CRE-bla CHO viability, ATP luminescence, 24 h. AID 905, 2007. shares compounds with CRE Fsk mod. 120 tested, under 10 active. activity, negative = viability loss, % at 46.1 µM
CHO tox 40h – Cell Viability - CRE-beta lactamase CHO cell - 40 hr assay. 120 tested, under 10 active. AID 906, 2007. CRE-bla CHO viability, ATP luminescence, 40 h. Potency, µM, for the others: max response, usual class: inhibitors. shares compounds with CRE Fsk mod
CRE-luc potent – Confirmation Concentration-Response Assay for Cell signaling CRE-BLA (Fsk stim) - HEK293 CREB Luciferase. HEK293 CRE-luc2P, NKH477 EC10 potentiation, luminescence, 4 h. Potency, µM (top dose mostly 38.3 µM), for inactives: at the top dose activity, positive = activation, hits mostly activators. hit rate 80% among 120. AID 907, 2007. shares compounds with CRE Fsk mod
An asterisk follows results filed as active; [ ] = remark or other dose. Unless noted, the call rests on the fitted dose curve; in most records, active means well fitted curve in the direction sought with a large enough effect; inconclusive means small, poorly fitted or top-dose-only effect, or another doubt; inactive means no such curve, though single readings can be large; an effect the other way counts as inactive or inconclusive.

O=c1c(CCc2ccccc2)nc2cnc(N3CCNCC3)nc2n1CCc1ccccc1 was read as Casp7 inh 1%, HEK293 cAMP cs 9%, CRE Fsk mod inconclusive, Casp1 inh inconclusive, USP2a inhib 86% and TSHR ag 0%.
For N=C1[C@@H](O)[C@]2(I)c3ccccc3N3C(=N)[C@H](O)[C@@H]4c5ccccc5N1[C@@H]4[C@@H]32 the results were Casp7 inh -24%[11.5 µM], HEK293 cAMP cs inconclusive, CRE Fsk mod -19%[7.6 µM], Casp1 inh -10%[11.5 µM] and TSHR ag inconclusive.
For CCn1c2ccccc2c2nnc(SCC(=O)NC(C(=O)OC)C(C)C)nc21 (stereo unspecified) the results were Casp7 inh -1%, HEK293 cAMP cs -4%, CRE Fsk mod inconclusive, Casp1 inh 1%, USP2a inhib 13% and TSHR ag 7%.
Cc1nc2ccc(Cl)cc2nc(C)/c1=N\O was read as Casp7 inh -10%, HEK293 cAMP cs -13%, CRE Fsk mod 2%, Casp1 inh -12%, USP2a inhib 36% and TSHR ag -8%.
Screening COC(=O)c1ccc(Nc2cc(C)nc3nc(C)nn23)cc1 returned Casp7 inh -1%, HEK293 cAMP cs 12%, CRE Fsk mod inconclusive, Casp1 inh 1% and TSHR ag 12%.
`CCCSc1nc2c(cnn2-c2ccc(F)cc2)c(=O)[nH]1` gave Casp7 inh 1%, HEK293 cAMP cs -5%, CRE Fsk mod 2µM*, Casp1 inh -2%, TSHR ag 4%, CHO via 24h 3, CHO tox 40h -16% and CRE-luc potent 6.3µM*.
O=c1c(O)c(-c2ccc(O)c(O)c2)oc2cc(O)ccc12 was read as Casp7 inh inconclusive, HEK293 cAMP cs -7%, CRE Fsk mod inconclusive, USP2a inhib -5%, TSHR ag 9%, CHO via 24h -18, CHO tox 40h -16% and CRE-luc potent inconclusive.
For CC(=O)COc1ccc2c3c(c(=O)oc2c1)CCCC3 the results were Casp7 inh -2%, HEK293 cAMP cs 6%, CRE Fsk mod 16µM*, Casp1 inh -4%, USP2a inhib 13% and TSHR ag -12%.
For O=C(O)c1cc(=O)[nH]c(SCc2ccccc2)n1 the results were Casp7 inh 1%[11.5 µM], HEK293 cAMP cs 2%[11.4 µM], CRE Fsk mod 4%[7.6 µM], Casp1 inh 1%[11.5 µM] and TSHR ag -4%[11.4 µM].
CCOC(=O)C1=C(CN2CCC(C)CC2)NC(=O)NC1c1ccc(Cl)cc1 (stereo unspecified) was read as Casp7 inh 1%, HEK293 cAMP cs 24%, CRE Fsk mod 13µM*, Casp1 inh -2%, USP2a inhib 17%, TSHR ag 27%, CHO via 24h -14, CHO tox 40h -36% and CRE-luc potent 13µM*.
`COc1cc(C(=O)OCc2cc3ccccc3[nH]c2=O)cc(OC)c1OC` gave Casp7 inh 0%, HEK293 cAMP cs 9%, CRE Fsk mod 3.2µM*, Casp1 inh 0%, USP2a inhib 1% and TSHR ag 12%.
`COc1cc2c(cc1OC)-c1c(OC)c(OC)cc3ccnc(c13)C2=O` gave Casp7 inh -7%, HEK293 cAMP cs -5%, CRE Fsk mod inconclusive, Casp1 inh inconclusive, TSHR ag -4%, CHO via 24h -19, CHO tox 40h inconclusive and CRE-luc potent 0.16µM*.
Screening NC(=O)c1ncn([C@@H]2O[C@@H](CO)[C@@H](O)[C@H]2O)c1O returned Casp7 inh 0%, HEK293 cAMP cs inconclusive, CRE Fsk mod 2%, Casp1 inh 0%, USP2a inhib 0% and TSHR ag inconclusive.
`COc1cccc2c(C)nc(Nc3nc(CSc4nnc(C)s4)cc(=O)[nH]3)nc12` gave Casp7 inh -1%, HEK293 cAMP cs 9%, CRE Fsk mod inconclusive, Casp1 inh 0%, USP2a inhib -11%, TSHR ag 12%, CHO via 24h inconclusive, CHO tox 40h -90% and CRE-luc potent 6.3µM*.
`Cn1c(SCC(=O)N2CCOCC2)nc2sc3c(c2c1=O)CCCC3` gave Casp7 inh 1%, HEK293 cAMP cs 1%, CRE Fsk mod 15%, Casp1 inh -1%, USP2a inhib -2%, TSHR ag 6%, CHO via 24h -7, CHO tox 40h -17% and CRE-luc potent 3.5µM*.
CCOC(=O)c1oc2ccccc2c1CN1CCN(c2ccccc2)CC1 was read as Casp7 inh -10%, HEK293 cAMP cs inconclusive, CRE Fsk mod 0%, Casp1 inh -8%, USP2a inhib -6% and TSHR ag inconclusive.
Screening COc1ccc(OC)c(NC(=O)c2cn(C)c(=O)c3cc(OC)c(OC)cc23)c1 returned Casp7 inh -1%, HEK293 cAMP cs 7%, CRE Fsk mod 0.79µM*, Casp1 inh -1%, USP2a inhib 10%, TSHR ag 2%, CHO via 24h -2, CHO tox 40h -12% and CRE-luc potent 4µM*.
CCn1c2ccccc2c2nnc(SCN3C(=O)c4ccccc4C3=O)nc21 was read as Casp7 inh -2%, HEK293 cAMP cs 12%[11.4 µM], CRE Fsk mod inconclusive, Casp1 inh -3%, USP2a inhib 13%[7.66 µM], TSHR ag 10%[11.4 µM], CHO via 24h -12, CHO tox 40h -21% and CRE-luc potent 2µM*.
CCOC(=O)c1cnn2c(C(F)F)cc(C3CC3)nc12 was read as Casp7 inh 0%, HEK293 cAMP cs 5%, CRE Fsk mod inconclusive, Casp1 inh 0%, USP2a inhib 2% and TSHR ag 1%.
CCCN(C#N)c1nc(NCC)nc(NC(C)C)n1 was read as Casp7 inh 0%, HEK293 cAMP cs inconclusive, CRE Fsk mod 10µM*, Casp1 inh 0%, USP2a inhib 3%, TSHR ag inconclusive, CHO via 24h -8, CHO tox 40h -16% and CRE-luc potent 1.4µM*.
`COC(=O)NC(/C(C(=O)OC)=C(\C)NCc1ccccc1)c1cccc(C)c1` (stereo unspecified) gave Casp7 inh -1%[11.5 µM], HEK293 cAMP cs 2%[11.4 µM], Casp1 inh -1%[11.5 µM] and TSHR ag 2%[11.4 µM].
